Results filed as inconclusive are left out. Active and inactive are the calls of the source. Calls follow the shape of the dose curve; as a rule, active = well fitted curve in the direction sought with a large enough effect; inconclusive = small, poorly fitted or top-dose-only effect, or another doubt; inactive = no such curve, though single readings can be large; an effect the other way counts as inactive or inconclusive.
Key:
[1] = Quantitative High-Throughput drug screen in 47 multiple myeloma cell lines against the NCATS MIPE library collection: FR4_PLB cell viability assay (AID 1918924; also: nearly all actives have a fitted effect of over 35% in size; also: potency is read from the fitted curve at half-maximal effect); conditions: FR4_PLB myeloma cells viability, CellTiter-Glo ATP, 48 h; series mostly up to 45.8 µM
Method in brief: (§1)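 Steps: seed 500 cells per well; pin-transfer MIPE 4.0 library; incubate 48 h at 37C, 5% CO2, humidified; add CellTiter-Glo, 5 min room temperature; read luminescence.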

[2] = Quantitative High-Throughput drug screen in 47 multiple myeloma cell lines against the NCATS MIPE library collection: EJM_DSMZ cell viability assay (AID 1918926; also: nearly all actives have a fitted effect of over 30% in size; also: potency is read from the fitted curve at half-maximal effect); conditions: EJM myeloma cell viability, CellTiter-Glo ATP, 48 h; series mostly up to 45.8 µM
Method in brief: (§2)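 We plated 500 myeloma cells per well, pinned in MIPE 4.0 compounds, and incubated for 48 hours at 37C. ATP was then quantified with CellTiter-Glo, with DMSO and media-only wells defining 100% and 0%.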

[3] = Quantitative High-Throughput drug screen in 47 multiple myeloma cell lines against the NCATS MIPE library collection: AMO1_DSMZ cell viability assay (AID 1918927; also: nearly all actives have a fitted effect of over 30% in size; also: potency is read from the fitted curve at half-maximal effect); conditions: AMO1 myeloma cells viability, CellTiter-Glo ATP luminescence, 48 h; series mostly up to 45.8 µM
Method in brief: as §2

[4] = Quantitative High-Throughput drug screen in 47 multiple myeloma cell lines against the NCATS MIPE library collection: ARP1_JJKsccF8 cell viability assay (AID 1918928; also: nearly all actives have a fitted effect of over 40% in size; also: potency is read from the fitted curve at half-maximal effect); conditions: ARP1 myeloma cells viability, CellTiter-Glo ATP, 48 h; series mostly up to 45.8 µM
Method in brief: (§3)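 Each line was plated at 500 cells/well and treated 48 h with library drugs. Viability came from CellTiter-Glo luminescence relative to DMSO and cell-free medium controls.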

[5] = Quantitative High-Throughput drug screen in 47 multiple myeloma cell lines against the NCATS MIPE library collection: Karpas620_DSMZ cell viability assay (AID 1918959); conditions: Karpas620 myeloma viability, CellTiter-Glo ATP luminescence, 48 h; series mostly up to 45.8 µM; also: nearly all actives have a fitted effect of over 30% in size; also: potency is read from the fitted curve at half-maximal effect
Method in brief: as §1

[6] = Quantitative High-Throughput drug screen in 47 multiple myeloma cell lines against the NCATS MIPE library collection: KMM1_JCRB cell viability assay (AID 1918960); conditions: KMM1 myeloma viability, CellTiter-Glo ATP luminescence, 48 h; series mostly up to 45.8 µM; also: nearly all actives have a fitted effect of over 30% in size; also: potency is read from the fitted curve at half-maximal effect
Method in brief: as §3

[7] = Quantitative High-Throughput drug screen in 47 multiple myeloma cell lines against the NCATS MIPE library collection: KHM11_PLB cell viability assay (AID 1918962); conditions: KHM11 myeloma cell viability, CellTiter-Glo ATP luminescence, 48 h; series mostly up to 45.8 µM; also: nearly all actives have a fitted effect of over 35% in size; also: potency is read from the fitted curve at half-maximal effect
Method in brief: as §1

[8] = Quantitative High-Throughput drug screen in 47 multiple myeloma cell lines against the NCATS MIPE library collection: JIM3_ECACC cell viability assay (AID 1918963; also: nearly all actives have a fitted effect of over 35% in size; also: potency is read from the fitted curve at half-maximal effect); conditions: JIM3 myeloma viability, CellTiter-Glo ATP, 48 h; series mostly up to 45.8 µM
Method in brief: as §1

[9] = Quantitative High-Throughput drug screen in 47 multiple myeloma cell lines against the NCATS MIPE library collection: JIM1_ECACC cell viability assay (AID 1918964; also: potency is read from the fitted curve at half-maximal effect); conditions: JIM1 myeloma viability, CellTiter-Glo ATP luminescence, 48 h; series mostly up to 45.8 µM
Method in brief: as §2

[10] = Quantitative High-Throughput drug screen in 47 multiple myeloma cell lines against the NCATS MIPE library collection: INA6_PLB cell viability assay (AID 1918965; also: nearly all actives have a fitted effect of over 55% in size; also: potency is read from the fitted curve at half-maximal effect); conditions: INA6 myeloma viability, CellTiter-Glo ATP luminescence, 48 h; series mostly up to 45.8 µM
Method in brief: (§4)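 CellTiter-Glo luminescence (ATP) after 48 h compound exposure, 37C/5% CO2; 500 cells/well; MIPE 4.0 approved/investigational drugs pinned in; DMSO = 100%, media only = 0% viability.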

[11] = Quantitative High-Throughput drug screen in 47 multiple myeloma cell lines against the NCATS MIPE library collection: JJN3_DSMZ cell viability assay (AID 1918966; also: nearly all actives have a fitted effect of over 50% in size; also: potency is read from the fitted curve at half-maximal effect); conditions: JJN3 myeloma cells viability, CellTiter-Glo ATP, 48 h; series mostly up to 45.8 µM
Method in brief: as §2

[12] = Quantitative High-Throughput drug screen in 47 multiple myeloma cell lines against the NCATS MIPE library collection: H1112_PLB cell viability assay (AID 1918967; also: nearly all actives have a fitted effect of over 30% in size; also: potency is read from the fitted curve at half-maximal effect); conditions: H1112 myeloma cells viability, ATP luminescence, 48 h; series mostly up to 45.8 µM
Method in brief: as §2

[13] = Quantitative High-Throughput drug screen in 47 multiple myeloma cell lines against the NCATS MIPE library collection: Karpas25_ECACC cell viability assay (AID 1918968; also: nearly all actives have a fitted effect of over 35% in size; also: potency is read from the fitted curve at half-maximal effect); conditions: Karpas25 myeloma viability, CellTiter-Glo ATP, 48 h; series mostly up to 45.8 µM
Method in brief: as §2

[14] = Quantitative High-Throughput drug screen in 47 multiple myeloma cell lines against the NCATS MIPE library collection: KMS27_JCRB cell viability assay (AID 1918970); conditions: KMS27 myeloma cells, CellTiter-Glo ATP viability, 48 h; series mostly up to 45.8 µM; also: nearly all actives have a fitted effect of over 30% in size; also: potency is read from the fitted curve at half-maximal effect
Method in brief: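 Luminescent ATP read-out (CellTiter-Glo, 5 min at room temperature) after 48 h compound exposure of 500 KMS27_JCRB cells per well; DMSO wells define full viability and media-only wells zero.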

[15] = Quantitative High-Throughput drug screen in 47 multiple myeloma cell lines against the NCATS MIPE library collection: ARD_JJKsccE7 cell viability assay (AID 1918929; also: potency is read from the fitted curve at half-maximal effect); conditions: ARD myeloma cell line viability, CellTiter-Glo, 48 h; series mostly up to 45.8 µM
Method in brief: as §2

[16] = Quantitative High-Throughput drug screen in 47 multiple myeloma cell lines against the NCATS MIPE library collection: Delta47_JCRB cell viability assay (AID 1918925; also: nearly all actives have a fitted effect of over 45% in size; also: potency is read from the fitted curve at half-maximal effect); conditions: Delta47 myeloma viability, CellTiter-Glo ATP, 48 h; series mostly up to 45.8 µM
Method in brief: as §2

[17] = Quantitative High-Throughput drug screen in 47 multiple myeloma cell lines against the NCATS MIPE library collection: Karpas417_ECACC cell viability assay (AID 1918961); conditions: Karpas417 myeloma viability, CellTiter-Glo ATP luminescence, 48 h; viability (% of DMSO): at 45.8 µM (top of the series)
Method in brief: as §4

[18] = Quantitative High-Throughput drug screen in 47 multiple myeloma cell lines against the NCATS MIPE library collection: KMS12BM_JCRB cell viability assay (AID 1918971); conditions: KMS12BM myeloma viability, CellTiter-Glo ATP, 48 h; series mostly up to 45.8 µM; also: nearly all actives have a fitted effect of over 35% in size; also: potency is read from the fitted curve at half-maximal effect
Method in brief: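 Viability readout: CellTiter-Glo luminescence following 5 min room-temperature incubation with reagent. Prior exposure: 48 h, 37C, humidified 5% CO2, 500 cells per well.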

Measured: Potency

CC[C@@H]1[C@@H](C)O[C@@](O)([C@@H](C)[C@H](O)[C@H](C)[C@H]2OC(=O)C=CC=C[C@@H](C)[C@@H]([C@@H](C)[C@@H](O)[C@H](C)[C@@]3(O)C[C@H](O[C@H]4C[C@H](O)[C@H](O)[C@H](C)O4)[C@H](CC)[C@@H](C)O3)OC(=O)C=CC=C[C@@H]2C)C[C@H]1O[C@H]1C[C@H](O)[C@H](O)[C@H](C)O1
active: [1] 0.526 µM | [2] 0.833 µM | [3] 0.332 µM | [4] 0.372 µM | [5] 0.372 µM | [6] 0.469 µM | [7] 1.05 µM | [8] 0.935 µM | [9] 0.264 µM | [10] 1.05 µM | [11] 0.833 µM | [12] 1.05 µM | [13] 0.743 µM | [14] 0.264 µM

COc1ccc2c(c[n+](C)c3c4cc5c(cc4ccc23)OCO5)c1OC
active: [1] 4.18 µM | [2] 2.96 µM | [3] 6.62 µM | [4] 2.96 µM | [5] 5.9 µM | [6] 5.9 µM | [7] 6.62 µM | [8] 7.43 µM | [9] 4.18 µM | [10] 8.33 µM | [11] 2.64 µM | [12] 7.43 µM | [14] 6.62 µM

CN(C)NC(=O)CCC(=O)O
inactive: [1] | [2] | [3] | [15] | [5] | [6] | [8] | [9] | [12] | [13] | [14]

COc1ccc(CC2NCCc3cc(OC)c(OC)cc32)cc1OC (configuration not stated)
inactive: [1] | [16] | [5] | [6] | [17] | [8] | [12] | [14] | [18]

COC[C@H]1OC(=O)c2coc3c2[C@@]1(C)C1=C(C3=O)[C@@H]2CC[C@H](O)[C@@]2(C)C[C@@H]1OC(C)=O
active: [1] 3.72 µM | [16] 0.0066 µM | [3] 5.26 µM | [4] 0.332 µM | [15] 6.62 µM | [5] 3.72 µM | [6] 5.9 µM | [9] 1.48 µM | [10] 1.18 µM | [11] 3.32 µM | [12] 1.05 µM | [13] 0.264 µM | [14] 4.69 µM

C1=C2CCCN[C@H]2[C@@H]2C[C@H]1[C@@H]1CCCCN1C2
inactive: [1] | [16] | [3] | [4] | [5] | [6] | [17] | [7] | [8] | [11] | [12] | [14]

C[C@]12CC[C@H]3[C@@H](CCC4=CC(=O)CC[C@@]43C)[C@H]1CC[C@H]2O
inactive: [1] | [16] | [3] | [4] | [5] | [7] | [8] | [9] | [10] | [12] | [14]

N#C[C@H](O[C@@H]1O[C@H](CO[C@@H]2O[C@H](CO)[C@H](O)[C@H](O)[C@H]2O)[C@H](O)[C@H](O)[C@H]1O)c1ccccc1
active: [1] 20.9 µM | [16] 18.7 µM | [15] 5.9 µM | [5] 9.35 µM | [7] 23.5 µM | [8] 20.9 µM | [10] 13.2 µM | [11] 18.7 µM | [12] 26.4 µM | [14] 6.62 µM | [18] 20.9 µM

CCN1C[C@]2(OC(=O)c3ccccc3NC(C)=O)CC[C@H](OC)[C@@]34[C@H]5CC6[C@@H](OC)C[C@](O)(C(C[C@@H]23)[C@@H]14)[C@@]5(O)[C@@H]6OC
inactive: [1] | [16] | [3] | [4] | [5] | [6] | [8] | [10] | [12] | [13]

C[C@@]12OC(=O)[C@]1([C@@H](O)[C@@H]1C=CCCC1)NC(=O)[C@H]2CCCl
active: [1] 0.0053 µM | [3] 0.0118 µM | [4] 0.0105 µM | [5] 0.0093 µM | [6] 0.0074 µM | [8] 0.0235 µM | [9] 0.0209 µM | [10] 0.001 µM | [11] 0.0332 µM | [12] 0.0235 µM | [14] 0.0187 µM

CCOC(=O)c1c(C(C#N)=CN)c2ccc(Cl)c(Cl)c2n1C
inactive: [1] | [3] | [4] | [5] | [7] | [8] | [12] | [14]

CCCC[N+]1(C)[C@H]2CC(OC(=O)[C@H](CO)c3ccccc3)C[C@H]1[C@H]1O[C@H]12 (some centres not stated)
inactive: [1] | [15] | [5] | [6] | [7] | [8] | [9] | [11] | [12] | [14]
active: [10] 2.35 µM

C[C@H]([C@H](O)CCC(C)(C)O)[C@H]1CC[C@@]2(O)C3=CC(=O)[C@@H]4C[C@@H](O)[C@@H](O)C[C@]4(C)[C@@H]3CC[C@]12C
inactive: [1] | [5] | [6] | [7] | [8] | [10] | [12] | [13] | [14]

CC[C@H]1C=CC=CC[C@@H](C)[C@H](O)[C@@](C)(O)C(=O)[C@@H](C)[C@H](O)[C@@H](C)C(=O)[C@@H](C)[C@H](O)[C@@H](C)C=CC(=O)O[C@@H]2[C@@H](C)[C@H](CC1)O[C@]1(CC[C@H](C)[C@H](C[C@@H](C)O)O1)[C@H]2C
active: [16] 0.001 µM | [3] 0.0059 µM | [4] 0.0021 µM | [5] 0.001 µM | [9] 0.001 µM | [10] 0.0132 µM | [11] 18.7 µM | [12] 0.0053 µM | [13] 0.001 µM

Source: PubChem BioAssay (NCATS)
